Calls of active or inactive are those of the source. How the source made its calls: active means hit-call score of the fitted dose curve at least 0.9, where 1 is the maximum; inactive means score below 0.9.

Assay [1] in a line: CEETOX_H295R_PROG: CeeTox H295R High-throughput Steroidogenesis Assay for Progesterone (PROG) (AID 2283442). The following applies: actives raise or lower the signal. In a few lines: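 Progesterone secreted by human H295R cells was measured by LC-MS/MS following 48 h chemical exposure at 0.1% DMSO, preceded by 48 h forskolin (10 uM) stimulation. Same-well MTT viability; cytotoxic concentrations diluted 10- or 100-fold and retested.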

Read-out in assay [2]: Tumor necrosis factor receptor superfamily member 6 (Homo sapiens) (UniProt P25445)
The assay can be described thus: LTEA_HepaRG_FAS: Life Technologies and Expression Analysis (LTEA) Assay for Fas cell surface death receptor (FAS) using HepaRG (AID 2283447). The following applies: mRNA level, 48 h; actives raise or lower the signal. The method in brief:
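Differentiated HepaRG cells in serum-free induction medium were exposed 48 h to 8 half-log concentrations up to 100 uM in 0.5% DMSO, in duplicate. FAS mRNA was measured by qRT-PCR normalised to ACTB, GAPDH and POLR2A; bidirectional fit versus DMSO.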

Read-out in assay [3]: Fatty acid synthase (Homo sapiens) (UniProt P49327)
The assay can be described thus: LTEA_HepaRG_FASN: Life Technologies and Expression Analysis (LTEA) Assay for Fatty Acid Synthase (FASN) using HepaRG (AID 2283448).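 On AC50: differentiated human HepaRG liver cells in serum-free induction medium.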 The following applies: mRNA level, 48 h; actives raise or lower the signal. The method in brief: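 Cells were plated, cultured 48 h, switched to serum-free induction medium, then dosed in duplicate (max 100 uM, half-log dilutions, 0.5% DMSO) for 48 h. RNA was then isolated and FASN quantified by qRT-PCR.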

Read-out in assay [4]: Cyclin D2 (CCND2), CCND2 (gene 894)
Nature of the assay: LTEA_HepaRG_CCND2: Life Technologies and Expression Analysis (LTEA) Assay for Cyclin D2 (CCND2) using HepaRG (AID 2283449).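 Further: CCND2 transcript measured by TaqMan qRT-PCR and normalised to three housekeeping genes.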 The note with it: mRNA level, 48 h; actives raise or lower the signal. The method in brief:
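HepaRG, 48 h dosing, 8-pt half-log curve from 100 uM, 0.5% DMSO; duplicate wells. Readout: CCND2 transcript by microfluidic qRT-PCR, housekeeping-normalised; bidirectional fit vs DMSO baseline.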

Read-out in assay [5]: Cyclin Dependent Kinase Inhibitor 1A (CDKN1A), CDKN1A (gene 1026)
The assay can be described thus: LTEA_HepaRG_CDKN1A: Life Technologies and Expression Analysis (LTEA) Assay for Cyclin Dependent Kinase Inhibitor 1A (CDKN1A) using HepaRG (AID 2283450). The following applies: mRNA level, 48 h; actives raise or lower the signal. In a few lines: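 Expression quantified by Fluidigm qRT-PCR with ACTB, GAPDH and POLR2A normalization, fitted bidirectionally against 0.5% DMSO. Cells: HepaRG, plated 48 h then treated 48 h in serum-free induction medium, top concentration 100 uM with half-log dilutions.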

Read-out in assay [6]: catalase (CAT), CAT (gene 847)
Nature of the assay: LTEA_HepaRG_CAT: Life Technologies and Expression Analysis (LTEA) Assay for catalase (CAT) using HepaRG (AID 2283452).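 On AC50: TaqMan qRT-PCR signal normalized to ACTB GAPDH and POLR2A housekeeping genes.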 The following applies: mRNA level, 48 h; actives raise or lower the signal. The method in brief: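 HepaRG cells in serum-free induction medium, 0.5% DMSO vehicle, exposed 48 h in duplicate over 8 half-log concentrations from 100 uM. CAT mRNA measured by qRT-PCR, normalized to ACTB, GAPDH, POLR2A; bidirectional fit versus DMSO.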

Read-out in assay [7]: flavin-containing dimethylaniline monooxygenases 3 (FMO3), FMO3 (gene 2328)
The assay can be described thus: LTEA_HepaRG_FMO3: Life Technologies and Expression Analysis (LTEA) Assay for flavin-containing dimethylaniline monooxygenases 3 (FMO3) using HepaRG (AID 2283453).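 On AC50: differentiated human HepaRG liver cells in serum-free induction medium; FMO3 transcript by TaqMan qRT-PCR normalized to ACTB GAPDH and POLR2A.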 The note with it: mRNA level, 48 h; actives raise or lower the signal. In a few lines:
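FMO3 transcript quantified by TaqMan qRT-PCR against three housekeeping genes after 48 h chemical exposure of HepaRG cells. Eight-point half-log series, top 100 uM, 0.5% DMSO vehicle; phenobarbital 1mM induction control; up- or down-regulation fitted.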

Read-out in assay [8]: Cytochrome P450 (CYP1A1), CYP1A1 (gene 1543)
Nature of the assay: LTEA_HepaRG_CYP1A1: Life Technologies and Expression Analysis (LTEA) Assay for Cytochrome P450 (CYP1A1) using HepaRG (AID 2283454). The following applies: mRNA level, 48 h; actives raise or lower the signal. In a few lines: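 CYP1A1 transcript levels measured by Fluidigm qRT-PCR against three housekeeping genes, 48 h after chemical dosing of human HepaRG cells (highest concentration 100 uM, half-log steps, 0.5% DMSO vehicle). Gain or loss of signal fitted relative to DMSO.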

Read-out in assay [9]: CFLAR gene, CFLAR (gene 8837)
The assay can be described thus: LTEA_HepaRG_CFLAR: Life Technologies and Expression Analysis (LTEA) Assay for CFLAR gene using HepaRG (AID 2283455). The note with it: mRNA level, 48 h; actives raise or lower the signal. The method in brief:
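qRT-PCR read-out (Fluidigm/TaqMan) of CFLAR mRNA, normalized to three housekeeping genes, in differentiated human HepaRG cells after 48 h chemical exposure; 8-point half-log series from 100 uM in 0.5% DMSO; bidirectional curve fitting versus DMSO.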

Read-out in assay [10]: Cyclin D1 (CCND1), CCND1 (gene 595)
The assay can be described thus: LTEA_HepaRG_CCND1: Life Technologies and Expression Analysis (LTEA) Assay for Cyclin D1 (CCND1) using HepaRG (AID 2283451).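 On AC50: differentiated human HepaRG liver cells in serum-free induction medium; TaqMan qRT-PCR transcript level normalised to ACTB GAPDH and POLR2A housekeeping genes.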 The note with it: mRNA level, 48 h; actives raise or lower the signal. In a few lines: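 Expression of CCND1 was quantified by qRT-PCR on Fluidigm arrays using ACTB, GAPDH and POLR2A as reference genes. HepaRG cultures, plated 48 h beforehand, were dosed for 48 h at up to 100 uM (half-log, 8 points) in 0.5% DMSO.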

Chain of Fatty acid synthase (Homo sapiens) (P49327 whole entry, looked up): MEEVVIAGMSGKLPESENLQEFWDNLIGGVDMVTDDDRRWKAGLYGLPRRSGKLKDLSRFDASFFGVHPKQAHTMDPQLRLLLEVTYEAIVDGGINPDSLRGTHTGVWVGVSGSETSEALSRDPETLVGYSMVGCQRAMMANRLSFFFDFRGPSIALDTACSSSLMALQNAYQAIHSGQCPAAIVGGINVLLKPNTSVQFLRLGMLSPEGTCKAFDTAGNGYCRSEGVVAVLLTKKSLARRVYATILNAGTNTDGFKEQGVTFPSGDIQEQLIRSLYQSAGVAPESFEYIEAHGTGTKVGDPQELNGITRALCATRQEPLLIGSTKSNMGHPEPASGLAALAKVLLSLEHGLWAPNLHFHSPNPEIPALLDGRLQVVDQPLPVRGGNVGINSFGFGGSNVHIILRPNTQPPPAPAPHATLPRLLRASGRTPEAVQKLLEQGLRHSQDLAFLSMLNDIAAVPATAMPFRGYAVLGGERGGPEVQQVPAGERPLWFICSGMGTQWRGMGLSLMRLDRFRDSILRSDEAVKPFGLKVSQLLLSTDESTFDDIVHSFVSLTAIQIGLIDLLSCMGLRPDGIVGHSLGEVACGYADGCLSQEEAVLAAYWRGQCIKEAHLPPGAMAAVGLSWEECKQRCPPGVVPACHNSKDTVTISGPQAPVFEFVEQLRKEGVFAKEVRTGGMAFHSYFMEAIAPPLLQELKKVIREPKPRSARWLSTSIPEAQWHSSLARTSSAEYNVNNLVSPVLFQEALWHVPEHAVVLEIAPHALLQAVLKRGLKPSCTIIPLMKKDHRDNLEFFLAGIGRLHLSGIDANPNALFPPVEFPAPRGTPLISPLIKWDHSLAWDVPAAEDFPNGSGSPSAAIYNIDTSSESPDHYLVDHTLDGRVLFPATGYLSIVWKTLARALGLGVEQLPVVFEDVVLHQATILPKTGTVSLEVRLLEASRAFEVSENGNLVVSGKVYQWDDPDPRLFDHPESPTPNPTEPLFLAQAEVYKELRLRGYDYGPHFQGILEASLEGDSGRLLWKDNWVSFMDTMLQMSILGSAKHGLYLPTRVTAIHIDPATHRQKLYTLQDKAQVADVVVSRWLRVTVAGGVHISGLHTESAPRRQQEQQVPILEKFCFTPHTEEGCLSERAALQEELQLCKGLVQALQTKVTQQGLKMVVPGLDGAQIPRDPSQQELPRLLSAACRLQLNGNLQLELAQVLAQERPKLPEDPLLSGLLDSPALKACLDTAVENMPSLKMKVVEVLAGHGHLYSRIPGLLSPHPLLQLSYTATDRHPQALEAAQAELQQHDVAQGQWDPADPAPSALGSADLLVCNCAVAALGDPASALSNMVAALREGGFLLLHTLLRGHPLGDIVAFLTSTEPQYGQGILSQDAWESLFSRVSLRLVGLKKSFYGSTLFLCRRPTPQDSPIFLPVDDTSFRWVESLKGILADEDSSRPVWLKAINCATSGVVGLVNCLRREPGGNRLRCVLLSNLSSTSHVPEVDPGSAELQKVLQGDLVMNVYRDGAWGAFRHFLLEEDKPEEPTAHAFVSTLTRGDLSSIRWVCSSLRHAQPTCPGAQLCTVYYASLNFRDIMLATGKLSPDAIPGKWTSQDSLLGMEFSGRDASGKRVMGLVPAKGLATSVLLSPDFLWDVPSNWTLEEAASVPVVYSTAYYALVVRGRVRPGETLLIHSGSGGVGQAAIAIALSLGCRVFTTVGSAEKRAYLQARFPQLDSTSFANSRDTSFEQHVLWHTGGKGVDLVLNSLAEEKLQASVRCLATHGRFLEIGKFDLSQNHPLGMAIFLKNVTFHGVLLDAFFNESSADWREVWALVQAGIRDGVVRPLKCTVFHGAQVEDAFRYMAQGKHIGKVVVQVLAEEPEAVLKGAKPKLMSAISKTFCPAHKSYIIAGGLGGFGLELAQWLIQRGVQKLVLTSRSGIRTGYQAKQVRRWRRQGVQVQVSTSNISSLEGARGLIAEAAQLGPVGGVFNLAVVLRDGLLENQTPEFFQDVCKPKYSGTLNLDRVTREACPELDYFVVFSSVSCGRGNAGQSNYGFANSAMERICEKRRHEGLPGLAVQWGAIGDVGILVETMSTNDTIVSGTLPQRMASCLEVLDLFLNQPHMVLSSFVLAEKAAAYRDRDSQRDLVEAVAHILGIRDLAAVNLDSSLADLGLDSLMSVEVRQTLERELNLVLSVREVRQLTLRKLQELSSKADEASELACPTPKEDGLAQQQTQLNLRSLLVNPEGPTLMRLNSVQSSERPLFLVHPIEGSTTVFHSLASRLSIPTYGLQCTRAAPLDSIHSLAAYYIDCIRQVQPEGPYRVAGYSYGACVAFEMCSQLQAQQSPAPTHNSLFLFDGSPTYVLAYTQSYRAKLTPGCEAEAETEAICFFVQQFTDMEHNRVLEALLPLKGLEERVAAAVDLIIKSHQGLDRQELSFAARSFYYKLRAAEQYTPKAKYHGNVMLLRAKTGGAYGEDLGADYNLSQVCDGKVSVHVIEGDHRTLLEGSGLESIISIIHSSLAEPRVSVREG

On to `CCCCCCCCCCCCCCO`, for which the compound was classed as inactive in assay [1], in assay [2], in assay [3], in assay [4], in [5] and in assay [6]. The result in [7] and in assay [9] was inactive. Further, the AC50 in assay [8] was 50 µM (active).
As for `CCOc1ccc2[nH]cc(C(=O)NCc3ccccc3)c(=O)c2n1`, the call in [1], in assay [2], in assay [3], in [4], in assay [5] and in assay [10] was inactive. For the same compound, the compound was classed as inactive in assay [6] and in assay [9]. For the same compound, the AC50 in assay [7] is 79.6 µM (active).
Turning to `NNC(=O)c1ccncc1`, the compound was called inactive in [2], in assay [3], in assay [4], in assay [5], in assay [10] and in assay [6]. Besides, the compound was called inactive in assay [7] and in [9]. In assay [8], the AC50 is 22 µM (active).
In the case of `CCCOc1ccc(S(=O)(=O)N2CCN(CC)CC2)cc1-c1nc2c(CC)n(Cc3ccccn3)nc2c(=O)[nH]1`, the result in [1], in assay [2], in assay [4], in [5], in assay [6] and in assay [7] was inactive. The outcome in [9] was inactive. Moreover, the concentration at half-maximal activity (AC50) in assay [3] is 50 µM (active).
Turning to `CC(C)CCCCCCOC(=O)C1CCCCC1C(=O)OCCCCCCC(C)C` (stereo unspecified), the call in assay [2], in assay [3], in [4], in [5], in [10] and in [6] was inactive. The call in assay [7] and in assay [9] was inactive. Besides, the AC50 in assay [8] was 75.6 µM (active).
In the case of `CC(C)C(=O)Nc1ccc([N+](=O)[O-])c(C(F)(F)F)c1`, the AC50 is 67 µM (active) in assay [2]; 37 µM (active) in assay [3]; 50 µM (active) in assay [5]; 12.4 µM (active) in [10]; 62.1 µM (active) in [6]; 50 µM (active) in assay [7]. Further, the results for the AC50 in assay [8] and in [9] were 11.3 µM (active) and 50 µM (active), respectively. The compound was called inactive in [4].
Consider `CCCCOC(=O)c1ccccc1`, for which the compound was classed as inactive in assay [2], in [3], in assay [4], in assay [5], in assay [10] and in assay [6]. For the same compound, the call in assay [7], in assay [8] and in assay [9] was inactive.
For the compound `Cn1cc[nH]c1=S`, the compound was called inactive in assay [2], in [3], in assay [4], in assay [5], in assay [10] and in [6]. Besides, the compound was classed as inactive in assay [7] and in assay [9]. Besides, the AC50 in [8] is 37.4 µM (active).
Consider `O=C(NO)C1(NS(=O)(=O)c2ccc(Oc3ccc(F)cc3)cc2)CCOCC1`, for which the compound was classed as inactive in assay [2], in assay [4], in assay [10] and in [9]. The AC50 in [3] is 50 µM (active); in assay [5], 85.1 µM (active); in [6] it was 85.5 µM (active); in assay [7], 76.5 µM (active).
As to `CCc1cccc(CC)c1N`, the compound was called inactive in [2], in assay [3], in assay [4], in [5], in [10] and in [6]. Moreover, the compound was classed as inactive in assay [7] and in assay [9].
For `OC(CCl)CCl`, the compound was classed as inactive in assay [2], in assay [3], in assay [4], in assay [5], in [10] and in assay [6]. In addition, the compound was called inactive in assay [7] and in [9].
`CC(C)c1nnc2ccc(-c3ocnc3-c3cc(F)ccc3F)cn12`: the compound was classed as inactive in assay [1], in assay [2], in [5] and in assay [9]. The concentration at half-maximal activity (AC50) in assay [3] was 50 µM (active); in assay [6], 50 µM (active); in [7], 63.6 µM (active).
Take `CCCCCCCCN(C)C`: the compound was called inactive in assay [1], in assay [2], in [3], in assay [4], in [5] and in assay [6]. Further, the call in assay [7], in assay [8] and in assay [9] was inactive.
As for `O=c1[nH]cnc2c1ncn2[C@H]1CC[C@@H](CO)O1`, the result in assay [2], in assay [3], in assay [4], in [5], in assay [10] and in assay [6] was inactive. Moreover, the outcome in assay [7] and in assay [9] was inactive.
For `O=C1CN(N=Cc2ccc([N+](=O)[O-])o2)C(=O)N1`, the result in assay [2], in assay [3], in assay [4], in assay [10], in assay [6] and in assay [8] was inactive. For the same compound, in assay [9], the result was inactive. Besides, the AC50 is 81.5 µM (active) in assay [5] and 73 µM (active) in assay [7].
Take `CCCCCCCC1CCC(=O)O1` (stereo unspecified): the call in assay [1], in [2], in assay [3], in [4], in assay [5] and in [6] was inactive. Further, the compound was classed as inactive in [7] and in assay [9].

Source of the values: PubChem BioAssay (EPA / NIEHS).
